Source: PubChem
ELG1 genotox – inducers of genotoxicity in HEK293T ELG1-luciferase cells. HEK293T ELG1-luciferase reporter, luminescence, 16 h. Potency, µM (doses to about 46 µM), for the others: at the top dose activity change, positive = activation, most hits filed as activators. 330,000 tested, 1.3% active; further: % of control where 0% means no effect; nearly all actives have a fitted effect of over 60% in size
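HEK293T cells expressing luciferase-tagged ELG1 were exposed to compound or DMSO vehicle for 16 hr at 37 °C and 5% CO2. Luciferase activity was then measured with ONE-Glo after 30 min at room temperature.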
Rab9 prom act – activators of Rab9 promoter; 320,000 tested, 2.8% active; Huh7 Rab9 promoter-luciferase reporter, luminescence, 24 h; Potency, µM (series often up to 9.22 µM), for inactives: at the top dose activation, negative = inhibition, most hits filed as activators; AID 485297; further: % of control where 0% means no effect; nearly all actives have a fitted effect of over 60% in size
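Steps: seed 1500 Huh7 Rab9-luc cells per well, rest 2 h at 37 °C; add compound in DMSO; incubate 24 h; add luciferase reagent, 10 min ambient; read luminescence.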
NPC1 prom act – activators of NPC1 promoter | Huh7 NPC1 promoter luciferase reporter, 24 h | Potency, µM (top dose mostly 9.22 µM), for inactives: at the top dose activation, usual class: activators | 320,000 tested, 2.4% active | AID 485313; further: % of control where 0% means no effect; nearly all actives have a fitted effect of over 60% in size
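Readout is luciferase luminescence, reflecting NPC1 promoter activation in stably transfected Huh7 cells after 24 h compound exposure at 37 °C in reduced-serum medium with 10% FBS.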
SMN2 splice enh – SMN2 splice variant enhancement. HEK293 SMN2-luciferase splicing reporter, luminescence, 30-36 h. Potency, µM (titrated, usually from 46.1 µM), without a hit: at the top dose activity change, positive = activation, actives largely listed as activators. 210,000 tested, 2.8% active. AID 1458; further: % of control where 0% means no effect; nearly all actives have a fitted effect of over 55% in size
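qHTS luciferase splicing reporter: luminescence rises when SMN2 exon 7 is included in transfected HEK293 cells. Compound exposure lasted 30-36 h at 37C, with 4.5 mM final sodium butyrate as control, followed by a ONE-Glo read.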
FLuc modulator – counter-screen for miR-21 project: firefly luciferase inhibitors or activators; purified FLuc, Km substrates, luminescence inhibition; Potency, µM (doses to about 57.5 µM), for the others: at the highest dose activity change, negative = inhibition, hits mostly inhibitors; 360,000 tested, 6.9% active; AID 588342;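 further: plate controls were vehicle for no effect and reference inhibitor for full effect; nearly all actives have a fitted effect of over 55% in size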
Target sequence (P08659 whole entry, looked up): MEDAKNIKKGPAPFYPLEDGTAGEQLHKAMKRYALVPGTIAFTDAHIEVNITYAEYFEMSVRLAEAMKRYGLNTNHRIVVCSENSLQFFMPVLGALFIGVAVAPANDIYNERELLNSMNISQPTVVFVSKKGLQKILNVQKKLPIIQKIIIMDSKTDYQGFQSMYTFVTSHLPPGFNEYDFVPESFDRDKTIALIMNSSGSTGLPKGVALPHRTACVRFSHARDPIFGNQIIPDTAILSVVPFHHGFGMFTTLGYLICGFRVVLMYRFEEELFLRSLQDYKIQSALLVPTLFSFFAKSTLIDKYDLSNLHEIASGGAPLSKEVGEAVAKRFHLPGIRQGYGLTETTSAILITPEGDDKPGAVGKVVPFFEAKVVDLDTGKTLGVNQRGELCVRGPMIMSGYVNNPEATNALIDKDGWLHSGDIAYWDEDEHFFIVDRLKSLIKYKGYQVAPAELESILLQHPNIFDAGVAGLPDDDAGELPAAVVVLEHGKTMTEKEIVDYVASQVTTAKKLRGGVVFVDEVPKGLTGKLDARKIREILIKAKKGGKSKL
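Biochemical qHTS of compounds, final roughly 60 µM downward over six points, against 10 nM purified firefly luciferase using Km concentrations of substrates (10 uM D-luciferin, 10 uM ATP) in Tris acetate pH 7.5 buffer; luminescence output.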
Starred values were filed as active, the others as inactive; u = inconclusive; x = not tested or not shown; [ ] = dose if it differs, or a comment. A selection: hits, their analogues and other compounds. The true share with any hit is near 7.4%. The call rests on the fitted dose curve; in most records, active means well fitted curve in the direction sought with a large enough effect; inconclusive means small, poorly fitted or top-dose-only effect, or another doubt; inactive means no such curve, though single readings can be large; an effect the other way counts as inactive or inconclusive. Potency means the concentration at half of the fitted maximal effect.

SMILES	ELG1 genotox	Rab9 prom act	NPC1 prom act	SMN2 splice enh	FLuc modulator
O=C(c1ccccc1)c1ccc(N2CCOCC2)c(F)c1	u	3.5µM*	3.5µM*	u	11µM*
NCCC[C@@H](CC(=O)N[C@@H]1CCNC[C@H]1C(=O)N[C@H](CC(=O)N[C@@H](CCC(=O)O)CC(=O)O)Cc1ccccc1)NC(=O)C[C@H](CO)NC(=O)[C@@H]1CNCC[C@H]1N	x	x	x	8%	x
COc1ccc(NC(=O)c2ccc(N3CCOCC3)nc2)cc1	-1%	6%	2%	x	1%
c1cncc(CNc2nc(-c3cccnc3)nc3ccccc23)c1	-10%	0%	0%	x	4%
O=C(NCCNC(=O)c1ccc(Cl)cc1Cl)c1ccco1	0%	6%	0%	x	-7%
COc1ccccc1NC(=O)Nc1cc(NC(=O)Nc2ccccc2OC)c(C)nc1C	u	-7%	-6%	31%	-1%
CCc1ccc(OC(=O)Nc2ccccc2)cc1	9%	u	-2%	x	9.5µM*
O=C(NC(=S)NC(CO)Cc1ccccc1)c1ccc(F)cc1 (stereo not given)	u	4µM*	1.3µM*	x	0%
CCOC(=O)c1cc2c(nc1NC(=S)Nc1ccccc1)CC(C)(C)OC2	3%	-1%	4%	-1%	-1%
O=C(O)c1ccc(/C=N/N2CCN(c3ccccc3)CC2)cc1	15%	1.4µM*	1.1µM*	x	4.3µM*
Cc1ccc(NC(=O)c2ccc3c(c2)NC(=O)CS3)nc1	9.2µM*	u	u	x	u
Cc1nc(Nc2ccccc2)sc1-c1ccccc1	u	0.4µM*	1.3µM*	x	0.34µM*
Cc1ccccc1OCCCCn1cnc2ccccc21	-5%	-19%	-9%	-91%	19µM*
CCOC(=O)c1sc(-c2ccccc2)nc1C	u	17%	-7%	9%	13µM*
O=C(NCc1ccco1)c1cc2c(s1)CCCCC2	12µM*	1.6µM*	4µM*	14µM*	13µM*
Cc1cccc(NC(=S)Nc2ccccn2)c1	12%	u	22%	x	u
COc1ccc(NC(=O)c2oc3ccc4c(c3c2C)C(=O)CC(C)(C)O4)cc1OC	x	x	x	x	0.43µM*
Cc1cc(=O)oc2cc(OCC3CC(c4ccc(Cl)cc4)=NO3)ccc12 (stereo not given)	4%	-7%	-2%	5%	u
Cc1c(C(=O)OCC(C)(C)CN(C)C)oc2ccccc12	u	-1%	4%	7%	19µM*
CCOc1ncccc1C(=O)OCC(=O)c1ccccc1	-1%	-3%	-3%	9%	u
Nc1c(-c2ccccc2)cnn1-c1ccc(C(=O)O)cc1	u	0.32µM*	u	3.2µM*	1.7µM*
O=C(NCc1ccccc1F)c1cccc(S(=O)(=O)N2CCCCCC2)c1	2%	-1%	-3%	x	0%
COc1ccc(/C=C/c2nc(-c3ccccc3O)n[nH]2)cc1	u	3.5µM*	3.5µM*	4µM*	3.8µM*
Nc1c(C(=O)N/N=C/c2ccc(Cl)cc2)cnn1-c1ccccc1	14%	u	29%	x	6%
COc1ccc(OC)c(NC(=O)c2ccc(NC(C)=O)cc2)c1	0%	-2%	-2%	x	-9%
SMILES	ELG1 genotox	Rab9 prom act	NPC1 prom act	SMN2 splice enh	FLuc modulator
O=C(NN=C(Cc1ccccc1)Cc1ccccc1)c1ccc(F)cc1	1%	1%	11%	25%	19µM*
CCOc1ccc(NC(=S)N=Nc2c(O)[nH]c3ccccc23)cc1	-10%	-4%	-8%	-41%	-16%
N#C/C(=C\c1ccncc1)c1nc2ccccc2o1	3%	11%	0%	x	-17%
c1ccc(-c2csc(NC3CCCCC3)n2)cc1	5.2µM*	1µM*	0.79µM*	x	1.7µM*
Nc1nc(-c2ccc(F)cc2)cs1	u	u	13%	-3%	u
CCCCn1c(-c2ccccc2)cnc1SCC(=O)NCCc1ccc(OC)c(OC)c1	4%	2%	-2%	28%	17µM*
Cc1cccc2sc(NC(=O)c3ccc(OCC4CCCO4)cc3)nc12 (stereo not given)	6%	-3%	27%	3%	11µM*
CSc1ccc(-c2nnn(Cc3ccccn3)n2)cc1	u	2.5µM*	4µM*	u	12µM*
O=C(COc1ccccc1)Nc1nnc(-c2ccc3c(c2)CCCC3)o1	18µM*	u	u	u	u
Cc1ccc(C(=O)COC(=O)CCCC(=O)Nc2cc(C(F)(F)F)ccc2Cl)cc1C	0%	-5%	-3%	-8%	2.4µM*
